Reference: PubChem BioAssay (Tox21)
Unmarked numbers belong to inactive results. Records with an inconclusive call do not appear. A call without a number means that no potency is given here. Activity calls are given as the source filed them. Unless noted, calls follow the shape of the dose curve; as a rule, active = well fitted curve in the direction sought with a large enough effect in the repeat runs; inconclusive = weak or mixed curves; inactive = no such curve, though single readings can be large; an effect the other way counts as inactive or inconclusive.

Assays:
[1] = target: Luciferin 4-monooxygenase (Photinus pyralis) (UniProt P08659); assay: qHTS assay to identify small molecule inhibitors of firefly luciferase (AID 1224835); also: nearly all actives have a fitted effect of over 25% in size; also: potency is read from the fitted curve at half-maximal effect
How it was run: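 Inhibition of purified Photinus luciferase is measured by luminescence. Substrate levels (D-luciferin, ATP) sit at their KM values. Each compound is tested in a concentration series.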

[2] = qHTS assay to identify small molecule agonists of the constitutive androstane receptor (CAR) signaling pathway - cell viability counter screen (AID 1224836); also: nearly all actives have a fitted effect of over 45% in size
How it was run: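 Cells were seeded and incubated 4 hrs. Compounds were added across 15 concentrations together with PK11195 at 0.75 uM final. Plates were incubated 23 hrs at 37 C. CellTiter-Fluor was added and fluorescence measured.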

[3] = qHTS assay to identify small molecule antagonists of the constitutive androstane receptor (CAR) signaling pathway - cell viability counter screen (AID 1224837); also: nearly all actives have a fitted effect of over 45% in size
How it was run: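 HepG2 cells stably expressing hCAR and a CYP2B6-2.2kb reporter were plated and pre-incubated 4 hr at 37 C/5% CO2, then given compounds at 15 concentrations plus 50 nM CITCO (final). After 23 hr, viability was read by CellTiter-Fluor fluorescence.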

[4] = target: Nuclear receptor subfamily 1 group I member 3 (Homo sapiens) (UniProt Q14994); assay: qHTS assay to identify small molecule antagonists of the constitutive androstane receptor (CAR) signaling pathway (AID 1224838); also: nearly all actives have a fitted effect of over 40% in size
How it was run: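 HepG2 cells stably co-transfected with hCAR and a CYP2B6-2.2kb luciferase reporter were seeded 4 h before compound addition at 15 concentrations. Cells were stimulated with 50 nM CITCO (final) for 24 h at 37 C; luciferase luminescence was then read.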

[5] = target: Nuclear receptor subfamily 1 group I member 3 (Homo sapiens) (UniProt Q14994); assay: qHTS assay to identify small molecule agonists of the constitutive androstane receptor (CAR) signaling pathway (AID 1224839);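 also: HepG2 cells stably carrying human CAR and a CYP2B6 luciferase reporter; nearly all actives have a fitted effect of over 15% in size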
How it was run: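 Cells were plated and incubated 4 hrs, then dosed with compounds at 15 concentrations. PK11195 was added to 0.75 uM final. After 24 hrs at 37 C, luciferase luminescence was measured.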

[6] = qHTS assay to identify small molecule antagonists of the estrogen related receptor signaling pathway with the pleiotropic PPARgamma coactivator (PGC) from Tox21 10K library - cell viability counter screen (AID 1224840; active = well fitted cell-killing curve with a large enough effect in the repeat runs, not every such curve was filed as active; also: nearly all actives have a fitted effect of over 40% in size)
How it was run: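 PGC/ERR cells were seeded at 2,000 cells/well and left 6 hours at 37 C/5% CO2 before pin-tool addition of compounds in DMSO. After 17.5 hours at 37 C, CellTiter-Fluor was added and fluorescence read 30 minutes later.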

[7] = qHTS assay to identify small molecule antagonists of the estrogen related receptor signaling pathway with the pleiotropic PPARgamma coactivator (PGC) from Tox21 10K library (AID 1224841; call rule not given here; also: actives are mostly falling curves and most rising ones were filed inactive; nearly all actives have a fitted effect of over 50% in size)
How it was run: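 PGC/ERR reporter cells were seeded at 2,000 cells/well and held 6 hours at 37 C/5% CO2 before pin-tool addition of compounds in DMSO. After 18 hours at 37 C, One-Glo was added and luminescence read after 30 minutes at room temperature.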

[8] = qHTS assay to identify small molecule agonists of the estrogen related receptor signaling pathway with the pleiotropic PPARgamma coactivator (PGC) from Tox21 10K library (AID 1224842); also: nearly all actives have a fitted effect of over 15% in size
How it was run: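 Luminescence from One-Glo (30 min, room temperature) measured after PGC/ERR cells had 18 h at 37 C with pinned compound (23 nL in DMSO). Cells had been seeded at 2,000 per well and pre-incubated 6 h.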

[9] = target: Thyrotropin receptor (Homo sapiens) (UniProt P16473); assay: qHTS assay to identify small molecule agonists of the thyroid stimulating hormone receptor (TSHR) signaling pathway (AID 1224843; calls by dose curve; also: nearly all actives have a fitted effect of over 45% in size)
How it was run: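 Screening of the Tox21 10K collection used HEK293 cells engineered with TSHR at 800 cells per well. After a 30-min room-temperature compound exposure, HTRF cAMP reagents were added and fluorescence recorded 1 h later.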

[10] = qHTS assay to identify small molecule agonists of the hypoxia (HIF-1) signaling pathway - cell viability counter screen (AID 1224844; calls by dose curve; also: nearly all actives have a fitted effect of over 50% in size)
How it was run: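 HRE-bla ME-180 cells in medium with 0.5% dialyzed FBS were preincubated 5 hrs at 37C, exposed to compounds for 17 hrs, then viability was read as CellTiter-Glo luminescence after 30 min at room temperature, in the reporter wells.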

[11] = qHTS assay to identify small molecule agonists of H2AX (AID 1224845; active = well fitted activation curve with a large enough effect in the signal ratio in the repeat runs, not every such curve was filed as active; the % refers to the signal ratio)
How it was run: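 Phospho-H2AX Ser139 measured by HTRF (ex 320 nm; em 665 and 620 nm) after 24 hr antibody incubation. Compounds, 15 concentrations, 0.76% DMSO, were applied to CHO-K1 cells for 3hr at 37C before lysis.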

[12] = qHTS assay to identify small molecule agonists of the hypoxia (HIF-1) signaling pathway (AID 1224846; active = well fitted activation curve with a large enough effect in the signal ratio in the repeat runs, not every such curve was filed as active; the % refers to the signal ratio)
How it was run: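 HRE-bla ME-180 cells (beta-lactamase reporter under hypoxia response element) were plated at 2,000 cells/well in medium with 0.5% dialyzed FBS, rested 5 hrs, then given compounds in DMSO for 17 hrs at 37C, 5% CO2. Reporter induction was read with CCF4-AM FRET substrate.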

[13] = qHTS assay to identify small molecule agonists of H2AX - cell viability counter screen (AID 1224847; calls by dose curve; also: top concentration of the series differs between compounds; nearly all actives have a fitted effect of over 30% in size)
How it was run: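 Cytotoxicity counter screen in wild-type CHO-K1 cells: a 3 hr compound treatment at 37C across 15 concentrations, followed by CellTiter-Glo luminescence to gauge viable cells.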

[14] = qHTS assay to identify small molecule antagonists of the estrogen related receptor (ERR) signaling pathway from Tox21 library (AID 1224848); also: nearly all actives have a fitted effect of over 50% in size
How it was run: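 Antagonist-mode screen of the Tox21 10K library in an NTP-provided ERR reporter cell line; 18 h compound exposure at 37 C, luminescence measured with ONE-Glo.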

[15] = qHTS assay to identify small molecule agonists of the estrogen related receptor (ERR) signaling pathway from Tox21 library (AID 1224849; calls by dose curve; also: nearly all actives have a fitted effect of over 15% in size); conditions: ERR reporter cell line, ONE-Glo luciferase, 18 h; at 92.4 µM (top of the series) unless noted
How it was run: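 ERR reporter cell line (NTP) seeded, rested 6 h at 37 C/5% CO2, then pinned with Tox21 compounds in DMSO. After 18 h at 37 C, ONE-Glo luciferase luminescence was read following 30 min at room temperature.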

[16] = qHTS RealTime-Glo MT Cell Viability Assay in HepG2 cells - 24 hour (AID 1224867); also: nearly all actives have a fitted effect of over 50% in size
How it was run: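 Cells + NanoLuc/prosubstrate dispensed (600 cells/well) → 5 h at 37 C/5% CO2 → compounds in DMSO transferred → 40 h incubation at 37 C, luminescence read at 0, 8, 16, 24, 32, 40 h.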

[17] = qHTS RealTime-Glo MT Cell Viability Assay in HEK293 cells - 32 hour (AID 1224868); also: nearly all actives have a fitted effect of over 50% in size; also: potency is read from the fitted curve at half-maximal effect
How it was run: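 Tox21 10K qHTS, HEK293, 600 cells/well, RealTime-Glo reagent co-dispensed with cells; 5 h preincubation, compound by pintool, 37 C, luminescence at 0–40 h.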

[18] = A CellTox Green Cytotoxicity Assay to monitor cytotoxicity in HEK293 cells - 0 hour (AID 1224869); also: nearly all actives have a fitted effect of over 50% in size
How it was run: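 HEK293 cells premixed with CellTox Green dye were seeded at 600 cells/well and left 5 h at 37 C/5% CO2 before pin transfer of 23 nL compound in DMSO. Fluorescence from dye bound to dead-cell DNA was read during 40 h treatment.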

[19] = qHTS RealTime-Glo MT Cell Viability Assay in HepG2 cells - 40 hour (AID 1224870); also: nearly all actives have a fitted effect of over 50% in size
How it was run: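 Real-time viability: cells seeded at 600 per well together with NanoLuc and cell-permeant prosubstrate, compounds added after 5 h incubation. Luminescence tracked at 0, 8, 16, 24, 32 and 40 h of exposure.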

[20] = qHTS assay to identify small molecule antagonists of the estrogen related receptor (ERR) signaling pathway from Tox21 library - cell viability counter screen (AID 1224834); also: nearly all actives have a fitted effect of over 30% in size
How it was run: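 ERR reporter cells were plated 6 h before compound addition, then exposed to test compounds in DMSO for 17.5 h at 37 C. Viability was read as CellTiter-Fluor fluorescence after a 30-minute incubation at 37 C.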

Luciferin 4-monooxygenase (Photinus pyralis), sequence (P08659 whole entry, looked up): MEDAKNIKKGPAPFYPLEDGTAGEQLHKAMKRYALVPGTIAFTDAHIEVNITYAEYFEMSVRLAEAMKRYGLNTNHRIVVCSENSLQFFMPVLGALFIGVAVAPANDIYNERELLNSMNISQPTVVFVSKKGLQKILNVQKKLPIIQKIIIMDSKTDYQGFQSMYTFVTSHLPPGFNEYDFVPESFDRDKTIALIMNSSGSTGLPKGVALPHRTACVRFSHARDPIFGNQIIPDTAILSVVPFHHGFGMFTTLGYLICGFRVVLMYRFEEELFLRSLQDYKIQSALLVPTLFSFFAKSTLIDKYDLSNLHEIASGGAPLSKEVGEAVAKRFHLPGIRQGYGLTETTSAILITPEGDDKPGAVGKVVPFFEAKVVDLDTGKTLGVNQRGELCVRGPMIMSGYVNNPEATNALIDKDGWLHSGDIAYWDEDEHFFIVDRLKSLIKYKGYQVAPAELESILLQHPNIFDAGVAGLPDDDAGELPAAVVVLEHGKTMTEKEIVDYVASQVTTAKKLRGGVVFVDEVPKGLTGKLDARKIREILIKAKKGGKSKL
Thyrotropin receptor (Homo sapiens), sequence (P16473 whole entry, looked up): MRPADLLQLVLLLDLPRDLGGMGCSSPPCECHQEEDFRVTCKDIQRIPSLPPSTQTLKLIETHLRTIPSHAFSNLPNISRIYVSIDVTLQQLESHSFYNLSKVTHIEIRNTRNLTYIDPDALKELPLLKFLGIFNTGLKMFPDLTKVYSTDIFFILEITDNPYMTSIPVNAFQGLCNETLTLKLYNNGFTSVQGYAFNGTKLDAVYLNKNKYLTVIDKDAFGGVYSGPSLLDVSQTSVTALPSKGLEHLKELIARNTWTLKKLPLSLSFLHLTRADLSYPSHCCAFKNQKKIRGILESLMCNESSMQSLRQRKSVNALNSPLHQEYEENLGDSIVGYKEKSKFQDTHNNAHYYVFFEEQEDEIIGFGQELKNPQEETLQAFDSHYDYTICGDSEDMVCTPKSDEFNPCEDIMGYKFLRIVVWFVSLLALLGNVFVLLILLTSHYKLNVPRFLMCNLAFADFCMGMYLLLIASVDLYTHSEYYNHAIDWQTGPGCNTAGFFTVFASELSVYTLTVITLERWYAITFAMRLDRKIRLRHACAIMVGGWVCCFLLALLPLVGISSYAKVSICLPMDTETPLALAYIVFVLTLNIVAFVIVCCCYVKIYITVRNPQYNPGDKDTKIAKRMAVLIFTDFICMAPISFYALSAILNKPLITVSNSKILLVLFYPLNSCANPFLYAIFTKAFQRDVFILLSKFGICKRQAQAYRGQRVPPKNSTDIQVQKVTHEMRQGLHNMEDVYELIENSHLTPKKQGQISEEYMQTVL
Nuclear receptor subfamily 1 group I member 3 (Homo sapiens), sequence (Q14994 whole entry, looked up): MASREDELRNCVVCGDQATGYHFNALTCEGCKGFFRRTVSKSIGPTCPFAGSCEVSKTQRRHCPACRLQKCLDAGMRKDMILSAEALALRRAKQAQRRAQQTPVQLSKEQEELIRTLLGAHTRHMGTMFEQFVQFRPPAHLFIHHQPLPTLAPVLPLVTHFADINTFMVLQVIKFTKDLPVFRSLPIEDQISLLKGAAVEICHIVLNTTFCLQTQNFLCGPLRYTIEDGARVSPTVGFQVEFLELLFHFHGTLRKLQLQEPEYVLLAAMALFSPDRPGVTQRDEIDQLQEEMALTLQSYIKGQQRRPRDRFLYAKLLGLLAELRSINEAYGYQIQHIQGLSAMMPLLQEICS

SMILES	Potency [1]	Potency [2]	Potency [3]	Potency [4]	Potency [5]	Potency [6]	Potency [7]	Potency [8]	Potency [9]	Potency [10]	Potency [11]	outcome [12]	Potency [13]	Potency [14]	activity change, positive = activation [15] [%]	Potency [16]	Potency [17]	Potency [18]	Potency [19]	Potency [20]
CCCCCCCC(=O)OCCCCCC	inactive	inactive	inactive	inactive	inactive	inactive	inactive	inactive	inactive	inactive	inactive	inactive	inactive	inactive	-7.04	inactive	3.47 µM (active)	inactive	inactive	
O=C(O)CCC(=O)c1ccc(-c2ccccc2)cc1	6.92 µM (active)	inactive	inactive	inactive	inactive	inactive			inactive		inactive	inactive	inactive			inactive	inactive	inactive		
CC(C)(C(=O)c1cccnc1)c1cccnc1	inactive	inactive	inactive	inactive	inactive	inactive			inactive	inactive	inactive	inactive	inactive			inactive	inactive	inactive	inactive	
CC(C)COC(=O)COc1cc(Cl)c(Cl)cc1Cl		inactive	inactive	inactive	inactive	inactive	inactive	inactive		inactive	inactive	inactive	inactive	inactive	-0.133	inactive			inactive	inactive
